Results published in PubChem BioAssay (NCI).
About 79,000 compounds went through this panel and 15% of them were active in at least one assay; those are over-represented in the sample as a whole. The source made the active and inactive calls. Rule as the data show it: active = growth inhibition above about 70%; inactive = the rest.

Columns and labels:
[1] = NCI Yeast Anticancer Drug Screen. Data for the rad52 strain (AID 147);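 also: 0% = growth of vehicle-treated control cultures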; settings: S. cerevisiae rad52 mutant growth inhibition, stronger effect = higher value
In short: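 Measured: yeast growth inhibition. System: strain with a defined DNA damage repair alteration. Reference: vehicle-treated control cultures.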

[2] = NCI Yeast Anticancer Drug Screen. Data for the wt1 strain (AID 149);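 also: 0% = growth of vehicle-treated wt1 cultures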; settings: S. cerevisiae wt1 strain (SPY 50644) growth inhibition, stronger effect = higher value
In short: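 wt1 yeast, compound-treated; % growth inhibition vs vehicle control.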

[3] = NCI Yeast Anticancer Drug Screen. Data for the rad50EPP+ strain (AID 151);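 also: 0% = growth of vehicle-treated control cultures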; settings: S. cerevisiae rad50 mutant strain, stronger effect = higher value
In short: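 One strain with a rad50 alteration (rad50EPP+) was compound-treated, its growth then compared to that of vehicle controls.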

[4] = NCI Yeast Anticancer Drug Screen. Data for the mgt1 strain (AID 153); settings: S. cerevisiae mgt1 mutant growth inhibition, stronger effect = higher value
In short: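 After exposure of the mgt1 yeast mutant to compound, growth was measured and reported as inhibition compared with vehicle controls.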

[5] = NCI Yeast Anticancer Drug Screen. Data for the rad50 strain (AID 155);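 also: 0% = growth of vehicle-only cultures of the same strain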; settings: S. cerevisiae rad50 strain growth inhibition, stronger effect = higher value
In short: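 Genetically altered yeast (DNA repair pathway); compound treatment; growth inhibition vs vehicle ctrl.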

[6] = NCI Yeast Anticancer Drug Screen. Data for the mec2-1 strain (AID 157); settings: S. cerevisiae mec2-1 strain, stronger effect = higher value
In short: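 Test agents were screened against the mec2-1 yeast strain, with defined DNA repair or cell cycle alteration. Growth was scored as inhibition against vehicle-only controls.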

[7] = NCI Yeast Anticancer Drug Screen. Data for the rad14 strain (AID 159);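 also: 0% = growth of vehicle-treated control cultures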; settings: S. cerevisiae rad14 strain growth inhibition, stronger effect = higher value
In short: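 Test compounds were applied to a repair-deficient yeast strain. Its growth was then compared with that of cultures given vehicle alone, and inhibition was expressed relative to those controls.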

[8] = NCI Yeast Anticancer Drug Screen. Data for the sgs1 mgt1 strain (AID 161);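 also: 0% = growth of cultures given vehicle only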; settings: S. cerevisiae sgs1 mgt1 strain, stronger effect = higher value
In short: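 Genetically altered yeast, compound exposure, growth inhibition relative to vehicle.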

[9] = NCI Yeast Anticancer Drug Screen. Data for the CLN2oe strain (AID 163);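 also: 0% = growth of vehicle-only control cultures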; settings: S. cerevisiae CLN2oe strain, stronger effect = higher value
In short: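 Here, growth inhibition in a cell-cycle-altered yeast strain after compound exposure was quantified against vehicle control growth.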

[10] = NCI Yeast Anticancer Drug Screen. Data for the cln2 rad14 strain (AID 165);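 also: 0% = growth equal to vehicle treated cultures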; settings: S. cerevisiae cln2 rad14 strain, stronger effect = higher value
In short: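 Growth of compound-exposed yeast (cln2 rad14 genotype) measured and expressed as inhibition relative to vehicle.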

[11] = NCI Yeast Anticancer Drug Screen. Data for the bub3 strain (AID 167); settings: S. cerevisiae bub3 mutant strain, stronger effect = higher value
In short: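 Yeast carrying a defined mutation is treated with each compound, and growth is compared with that of vehicle-exposed cells to give inhibition.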

[12] = NCI Yeast Anticancer Drug Screen. Data for the wt2 strain (AID 169);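 also: 0% = growth of vehicle-treated yeast cultures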; settings: S. cerevisiae wt2 strain growth inhibition, stronger effect = higher value
In short: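 Genetically defined yeast strains from a DNA-repair/cell-cycle panel were used. Compound-exposed yeast growth was measured, and the inhibition was calculated relative to vehicle treatment.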

[13] = NCI Yeast Anticancer Drug Screen. Data for the mlh1 strain (AID 171);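 also: 0% = growth of vehicle-treated control cultures of the same strain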; settings: S. cerevisiae mlh1 strain growth inhibition, stronger effect = higher value
In short: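 Here the genetically defined yeast mutant is grown with each compound, and the extent to which its growth falls below that of vehicle-exposed cells is reported.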

[14] = NCI Yeast Anticancer Drug Screen. Data for the sgs1 strain (AID 173);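 also: 0% = growth of vehicle-only control cultures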; settings: S. cerevisiae sgs1 mutant, stronger effect = higher value
In short: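 Relative growth inhibition, referenced to vehicle, was determined in a yeast strain with a defined alteration affecting DNA damage repair or cell cycle control after compound exposure.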

[15] = NCI Yeast Anticancer Drug Screen. Data for the mlh1 rad18 strain (AID 175); settings: S. cerevisiae mlh1 rad18 strain growth inhibition, stronger effect = higher value
In short: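 In this whole-cell yeast screen, a strain with altered DNA damage repair is challenged with compound, and its growth is measured against matched vehicle-treated controls.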

[16] = NCI Yeast Anticancer Drug Screen. Data for the rad18 strain (AID 177); settings: S. cerevisiae rad18 mutant growth inhibition, stronger effect = higher value
In short: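 Screen uses a yeast strain with a defined lesion in DNA damage repair; compound effect is read as loss of growth compared to untreated vehicle cultures.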

[17] = at 5.0 µM (retest, dose inferred, filed as 0.5)
[18] = at 50.0 µM (retest, dose inferred, filed as 5.0)

Measured: growth inhibition

Oc1ccc2ccccc2c1CCc1c(O)ccc2ccccc12
inactive: [1]; at 1.2 µM 3% | [1]; at 3.7 µM 14% | [1]; at 11.0 µM 54% | [2]; at 1.2 µM 5% | [2]; at 3.7 µM 17% | [2]; at 11.0 µM 19% | [2]; at 33.0 µM 52% | [3]; at 1.2 µM 28% | [4]; at 1.2 µM 2% | [4]; at 3.7 µM 6% | [4]; at 11.0 µM 60% | [5]; at 1.2 µM 5% | [5]; at 3.7 µM 13% | [5]; [17] 15% | [5]; at 11.0 µM 68% | [6]; at 1.2 µM 7% | [6]; at 3.7 µM 15% | [6]; [17] -6% | [7]; at 1.2 µM 3% | [7]; at 3.7 µM 8% | [7]; at 11.0 µM 28% | [8]; [17] 41% | [9]; at 1.2 µM 7% | [9]; at 3.7 µM 4% | [10]; [17] 6% | [11]; at 1.2 µM -1% | [11]; at 3.7 µM 2% | [11]; [17] 45% | [12]; at 1.2 µM 7% | [12]; at 3.7 µM 16% | [12]; at 11.0 µM 38% | [12]; at 33.0 µM 66% | [13]; at 1.2 µM 5% | [13]; at 3.7 µM 8% | [14]; at 1.2 µM 7% | [14]; at 3.7 µM 19% | [14]; at 11.0 µM 51% | [15]; [17] 55% | [16]; at 1.2 µM 5% | [16]; at 3.7 µM 15% | [16]; at 11.0 µM 46%
active: [1]; at 33.0 µM 94% | [1]; at 100.0 µM 85% | [2]; at 100.0 µM 88% | [3]; at 3.7 µM 70% | [3]; at 11.0 µM 85% | [3]; at 33.0 µM 86% | [3]; at 100.0 µM 83% | [4]; at 33.0 µM 95% | [4]; at 100.0 µM 87% | [5]; at 33.0 µM 93% | [5]; [18] 94% | [5]; at 50.0 µM 95.1% | [5]; at 100.0 µM 86% | [6]; at 11.0 µM 95% | [6]; at 33.0 µM 96% | [6]; [18] 95% | [6]; at 50.0 µM 96.5% | [6]; at 100.0 µM 90% | [7]; at 33.0 µM 89% | [7]; at 100.0 µM 85% | [8]; [18] 94% | [8]; at 50.0 µM 95% | [9]; at 11.0 µM 97% | [9]; at 33.0 µM 92% | [9]; at 100.0 µM 82% | [10]; [18] 92% | [10]; at 50.0 µM 88.2% | [11]; at 11.0 µM 98% | [11]; at 33.0 µM 93% | [11]; [18] 94% | [11]; at 50.0 µM 94.9% | [11]; at 100.0 µM 86% | [12]; at 100.0 µM 87% | [13]; at 11.0 µM 79% | [13]; at 33.0 µM 94% | [13]; at 100.0 µM 90% | [14]; at 33.0 µM 92% | [14]; at 100.0 µM 88% | [15]; [18] 92% | [15]; at 50.0 µM 95.2% | [16]; at 33.0 µM 91% | [16]; at 100.0 µM 85%
